In PubChem BioAssay (Tox21):
Records with an inconclusive call do not appear. A call without a number means that no potency is given here. The source made the active and inactive calls. The call rests on the fitted dose curve.

These compounds were tested against Muscarinic acetylcholine receptor M1 (Homo sapiens) (UniProt P11229) (assay: Cholinergic receptor muscarinic 1 (CHRM1) small molecule antagonists, cell-based qHTS assay (AID 1963588; further: nearly all actives have a fitted effect of over 40% in size)). Settings: CHRM1-CHO antagonist mode, calcium flux fluorescence; series mostly up to 61.5 µM.
Muscarinic acetylcholine receptor M1 (Homo sapiens), sequence (P11229 whole entry, looked up): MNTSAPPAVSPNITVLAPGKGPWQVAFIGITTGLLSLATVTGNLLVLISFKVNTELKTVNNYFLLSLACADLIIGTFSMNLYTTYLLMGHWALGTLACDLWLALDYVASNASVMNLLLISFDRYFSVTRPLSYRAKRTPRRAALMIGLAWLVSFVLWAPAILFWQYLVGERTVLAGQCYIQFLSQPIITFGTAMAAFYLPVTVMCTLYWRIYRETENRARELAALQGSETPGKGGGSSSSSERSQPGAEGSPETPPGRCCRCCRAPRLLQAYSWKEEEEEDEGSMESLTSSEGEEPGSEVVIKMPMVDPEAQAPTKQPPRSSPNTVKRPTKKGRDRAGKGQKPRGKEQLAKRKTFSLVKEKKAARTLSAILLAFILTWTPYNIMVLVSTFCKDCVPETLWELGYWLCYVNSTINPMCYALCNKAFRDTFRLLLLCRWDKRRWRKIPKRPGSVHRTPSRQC
From the text: National Center for Advancing Translational Sciences [NCATS]
Division of Preclinical Innovation [DPI]
U.S. Environmental Protection Agency [EPA]
National Institutes of Environmental Health Sciences [NIEHS]
National Toxicology Program [NTP]
U.S. Food and Drug Administration [FDA]
The CHRM1 is a muscarinic receptor. This receptor plays a crucial role in learning and memory processes and has long been identified as a promising therapeutic target for the improvement of cognitive decline in Alzheimer's disease (AD). The CHRM1-CHO cell line stably expressing human muscarinic acetylcholine receptor M1 (CHRM1) can be used for screening agonists and antagonists of interactions between CHRM1 and its ligands. The CHRM1-CHO Calcium Flux Assay is a homogeneous fluorescence-based assay for detecting the intracellular calcium level using FDSS kinetic plate reader system.
Tox21 Assay Protocol Summary:
CHRM1-CHO cells were dispensed at 1000 cells/3uL/well in 1536-well black-clear bottom plates using a Multidrop Dispenser. After the assay plates were incubated at a 37 C/5% CO2 incubator for 18 h, 3 uL of Dye Loading Buffer was transferred to the assay plate by a Flying Reagent Dispenser. The assay plates were incubated at 37 C for 1h. For antagonist mode, 23 nL of compounds dissolved in DMSO, positive controls or DMSO only was transferred to the assay plate by a pin tool. After 5 min incubation at room temperature, 1.5 uL of acetylcholine at 50nM was added to each well. The fluorescence intensity in the plates was measured using FDSS 7000EX kinetic plate reader for 3 min at 1 sec intervals. Each test compound was measured at 15 concentrations in three independent runs.
Potency means the concentration at half of the fitted maximal effect.

| SMILES | Potency |
| --- | --- |
| Cc1nc2ccc(CN(C)c3ccc(C(=O)N[C@@H](CCC(=O)O)C(=O)O)s3)cc2c(=O)[nH]1 | inactive |
| COc1cc(OC)c2ccc(=O)oc2c1 | inactive |
| CC1C2CC(CC2C2CCCC(O)C2)C1(C)C (stereo not given) | inactive |
| O=c1[nH]nc(-c2ccc([N+](=O)[O-])o2)o1 | inactive |
| CC(=O)OCC(=O)[C@@]1(O)[C@H](OC(C)=O)C[C@H]2[C@@H]3CCC4=CC(=O)C=C[C@]4(C)[C@@]3(F)[C@@H](O)C[C@@]21C | inactive |
| O=C(Nc1ccc2c(c1)Cc1ccccc1-2)C(F)(F)F | inactive |
| Oc1ccc(C2(c3ccc(O)cc3)CC3CC2C2CCCC32)cc1 (stereo not given) | inactive |
| Clc1ccc(C(Cn2ccnc2)OCc2ccc(Sc3ccccc3)cc2)c(Cl)c1 (stereo not given) | inactive |
| CCCCCCCCCCCCCCCCCC[N+](C)(C)Cc1ccccc1 | 0.19 µM (active) |
| COc1cc(NCc2ccc3nc(N)nc(N)c3c2C)cc(OC)c1OC | inactive |
| COC(=O)C1=C(C)NC(C)=C(C(=O)OC(C)C)C1c1cccc2nonc12 (stereo not given) | inactive |
| OCC(O)CO | inactive |
| O=C(O)c1cc(Br)c(O)c(Br)c1 | inactive |
| C=CCN1C[C@H](C(=O)N(CCCN(C)C)C(=O)NCC)C[C@@H]2c3cccc4[nH]cc(c34)C[C@H]21 | inactive |
| O=C(O)c1nc(Cl)c(Cl)c(Cl)c1Cl | inactive |
| CC[C@H]1CC[C@H](NCc2cc3c(cc2OC)[C@H]2C[C@H]2C(=O)N3C)[C@H](c2ccccc2)N1 | 0.0472 µM (active) |
| Oc1cc2ccccc2c2ccccc12 | inactive |
| Cc1cc(-c2ccc(N=Nc3cc(S(=O)(=O)O)c4ccccc4c3N)c(C)c2)ccc1N=Nc1cc(S(=O)(=O)O)c2ccccc2c1N | 7.52 µM (active) |
| CCc1cc(C(C)(C)C)c(O)c(C(C)(C)C)c1 | inactive |
| O=C1CCCCC1C1CCCCC1 (stereo not given) | inactive |

| SMILES | Potency |
| --- | --- |
| FC(F)(Cl)C(F)(Cl)Cl | inactive |
| COc1ccc(S(=O)(=O)N2C(=O)[C@@](c3ccccc3OC)(N3C[C@H](O)C[C@H]3C(=O)N(C)C)c3cc(Cl)ccc32)c(OC)c1 | inactive |
| Cc1ccc(N=Nc2c(O)c(C(=O)O)cc3ccccc23)c(S(=O)(=O)O)c1 | inactive |
| CCN(CC)c1ccc2c(-c3ccccc3C(=O)O)c3ccc(=[N+](CC)CC)cc-3oc2c1 | inactive |
| Cc1ccccc1N=C(N)Nc1ccccc1C | 7.35 µM (active) |
| O=C1CCCCCCCCCCCCCCO1 | inactive |
| COc1ccc(/C=C/C(=O)c2ccc(OC)cc2OC)cc1 | inactive |
| O=C(O)c1c(Cl)ccc(Cl)c1Cl | inactive |
| Cc1[nH]cnc1C[C@H]1CCc2c(C)c3ccccc3n2C1=O | 25.9 µM (active) |
| CC(=O)/C(C)=C/C1C(C)=CCCC1(C)C (stereo not given) | inactive |
| CCN(CC)CCCC(C)Nc1ccnc2cc(Cl)ccc12 (stereo not given) | 2.52 µM (active) |
| CC(C)(C)c1ccc(N)cc1 | inactive |
| CCCCN(CCCC)c1ccc(C(=O)c2ccccc2C(=O)O)c(O)c1 | inactive |
| CC(C)c1ccc2c(c1)CC[C@H]1[C@](C)(CN)CCC[C@]21C | inactive |
| CCCC1CCOC(C)S1 (stereo not given) | inactive |
| O=C(O)c1c2ccccc2cc2ccccc12 | inactive |
| CCCCCCCCCCCCCCOS(=O)(=O)O | inactive |
| CC(C)CCCCCCOC(=O)C1CCCCC1C(=O)OCCCCCCC(C)C (stereo not given) | inactive |
| COCCOC(=O)CC#N | inactive |
| CC(C)(C)C(=O)c1ccccc1 | inactive |
